Measurements as given in the supplement of paper PMC10849652.
Targets with a hit are over-represented here; the source holds about 8,800 in all. About 0.5% of all pairs of compound and target were hits.

Key:
Assay in all cases: log2 fold change, soluble protein after heating vs DMSO (PISA); higher = thermal stabilisation; K562 lysate, 10 uM; active = over 0.2 and 3.5 SD of the protein, either way, in both replicates (recomputed)
ibrutinib = compound: C=CC(=O)N1CCC[C@@H](n2nc(-c3ccc(Oc4ccccc4)cc3)c3c(N)ncnc32)C1 [ibrutinib]
Summary of the method: (§1)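 Log-two fold change in thermal stability relative to solvent controls is reported from duplicates. For each sample, crude K562 extract from dounce-homogenised pellets in PBS pH 7.4 with 1 mM MgCl2, at 1 mg/mL protein, was treated with 10 μM compound for 30 min. Aliquots heated for 3 min across 48°C-58°C were pooled, brought to 0.5% NP-40 at 4°C and cleared at 21,000xg for 90 min. The supernatant was quantified by TMTpro 16plex LC-MS/MS with channel sums equalised.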

[1] = compound: CC(=O)c1cnc2ccc(-c3cc(Cl)c(O)c(Cl)c3)nc2c1N[C@H]1CC[C@H](CN(C)C)CC1
Summary of the method: as §1

ralimetinib = compound: CC(C)(C)Cn1c(N)nc2ccc(-c3[nH]c(C(C)(C)C)nc3-c3ccc(F)cc3)nc21 [ralimetinib]
Summary of the method: as §1

[2] = compound: CC(C)(O)CC(=O)NCCn1ccc2ncnc(Nc3ccc(Oc4cccc(C(F)(F)F)c4)c(Cl)c3)c21
Summary of the method: as §1

[3] = compound: CC(C)C1=C2N=C(C=C(N2N=C1)NCC3=CC=CC=C3)NCCCCCCN
Summary of the method: as §1

[4] = compound: CC1=C(C(CC(=O)N1)C2=CC=C(C=C2)C(F)(F)F)C(=O)NC3=C(C=C4C(=C3)C=NN4)F
Summary of the method: as §1

[5] = compound: CC1=C(C2=C(C=C1)C(=O)C3=CC=CC=C3N2CCCN)C
Summary of the method: as §1

[6] = compound: CC1=C(C=C(C=C1)NC(=O)C2=CC(=CC=C2)C(C)(C)C#N)NC3=CC4=C(C=C3)N=CN(C4=O)C
Summary of the method: as §1

[7] = compound: CC1=C(C=C(C=C1)NC(=O)C2=CC(=CC=C2)N(C)C)NC(=O)C3=CC=C(C=C3)O
Summary of the method: as §1

[8] = compound: CC1=CC=C(C=C1)SC2=C3C=C(SC3=CN=C2)C(=O)N
Summary of the method: as §1

Measured: log2 fold change

SF3B6 (UniProt Q9Y3B4)
inactive: ibrutinib 0.036 | [1] 0.004 | ralimetinib -0.001 | [2] -0.017 | [3] -0.002 | [4] 0.043 | [5] 0.003 | [6] 0.002 | [7] 0.024 | [8] -0.007

SLC27A2 (UniProt O14975)
Sequence of UniProt O14975 (O14975 whole entry, looked up): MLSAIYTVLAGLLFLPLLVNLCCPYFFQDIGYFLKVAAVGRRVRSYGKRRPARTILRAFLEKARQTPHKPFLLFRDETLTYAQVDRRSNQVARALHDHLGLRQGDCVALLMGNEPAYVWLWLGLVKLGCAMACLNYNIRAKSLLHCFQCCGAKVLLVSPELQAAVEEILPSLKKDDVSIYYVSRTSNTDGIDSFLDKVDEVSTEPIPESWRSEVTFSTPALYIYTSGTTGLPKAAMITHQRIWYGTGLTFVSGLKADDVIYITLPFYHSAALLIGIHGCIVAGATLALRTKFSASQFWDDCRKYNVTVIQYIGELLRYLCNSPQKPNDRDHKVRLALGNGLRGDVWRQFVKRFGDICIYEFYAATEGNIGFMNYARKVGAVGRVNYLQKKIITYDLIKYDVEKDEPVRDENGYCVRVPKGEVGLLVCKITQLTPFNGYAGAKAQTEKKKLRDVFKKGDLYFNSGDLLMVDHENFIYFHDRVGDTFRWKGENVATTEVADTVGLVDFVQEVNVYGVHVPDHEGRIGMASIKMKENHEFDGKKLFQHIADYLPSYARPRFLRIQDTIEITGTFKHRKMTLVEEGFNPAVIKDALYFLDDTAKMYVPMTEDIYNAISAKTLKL
inactive: ibrutinib 0.243 | [1] -0.024 | ralimetinib -0.013 | [2] 0.245 | [3] 0.11 | [4] -0.041 | [5] -0.035 | [6] 0.069 | [7] -0.089 | [8] 0.031

SMIM12 (UniProt Q96EX1)
inactive: ibrutinib 0.04 | [1] 0.013 | ralimetinib 0.021 | [2] -0.049 | [3] -0.024 | [4] -0.008 | [5] -0.002 | [6] 0.038 | [7] -0.064 | [8] -0.011

SPNS1 (UniProt Q9H2V7)
Sequence of UniProt Q9H2V7 (Q9H2V7 whole entry, looked up): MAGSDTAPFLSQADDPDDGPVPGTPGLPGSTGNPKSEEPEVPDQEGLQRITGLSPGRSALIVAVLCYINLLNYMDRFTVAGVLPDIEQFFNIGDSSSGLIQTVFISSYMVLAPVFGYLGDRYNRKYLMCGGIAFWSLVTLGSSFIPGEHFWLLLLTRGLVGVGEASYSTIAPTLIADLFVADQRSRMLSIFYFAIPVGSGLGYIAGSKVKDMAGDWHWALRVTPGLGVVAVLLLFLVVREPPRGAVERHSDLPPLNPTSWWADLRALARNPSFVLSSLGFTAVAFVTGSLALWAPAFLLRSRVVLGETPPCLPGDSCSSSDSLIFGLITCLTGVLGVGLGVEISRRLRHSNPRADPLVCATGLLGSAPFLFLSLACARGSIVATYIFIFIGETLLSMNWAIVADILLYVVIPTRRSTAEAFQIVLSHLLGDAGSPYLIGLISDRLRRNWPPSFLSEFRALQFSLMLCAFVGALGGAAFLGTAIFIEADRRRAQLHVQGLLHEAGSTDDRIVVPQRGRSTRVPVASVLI
inactive: ibrutinib 0.02 | [1] -0.001 | ralimetinib 0.005 | [2] -0.009 | [3] 0.007 | [4] -0.009 | [5] -0.007 | [6] 0.047 | [7] -0.029 | [8] 0.012

STK38 (UniProt Q15208)
inactive: ibrutinib 0.008 | ralimetinib 0.036 | [2] 0.048 | [3] 0.025 | [4] 0.006 | [5] 0.017 | [6] 0.014 | [7] -0.003 | [8] 0.002
active: [1] 0.361

SNRPF (UniProt P62306)
Sequence of UniProt P62306 (P62306 whole entry, looked up): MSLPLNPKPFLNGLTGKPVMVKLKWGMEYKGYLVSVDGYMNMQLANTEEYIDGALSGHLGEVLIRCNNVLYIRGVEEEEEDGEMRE
inactive: ibrutinib -0.027 | [1] -0.013 | ralimetinib -0.024 | [2] -0.072 | [3] -0.004 | [4] 0.015 | [5] -0.137 | [6] 0.018 | [7] 0.028 | [8] -0.082

SPHK1 isoform 2 (UniProt Q9NYA1)
Sequence of UniProt Q9NYA1 (Q9NYA1 whole entry, looked up): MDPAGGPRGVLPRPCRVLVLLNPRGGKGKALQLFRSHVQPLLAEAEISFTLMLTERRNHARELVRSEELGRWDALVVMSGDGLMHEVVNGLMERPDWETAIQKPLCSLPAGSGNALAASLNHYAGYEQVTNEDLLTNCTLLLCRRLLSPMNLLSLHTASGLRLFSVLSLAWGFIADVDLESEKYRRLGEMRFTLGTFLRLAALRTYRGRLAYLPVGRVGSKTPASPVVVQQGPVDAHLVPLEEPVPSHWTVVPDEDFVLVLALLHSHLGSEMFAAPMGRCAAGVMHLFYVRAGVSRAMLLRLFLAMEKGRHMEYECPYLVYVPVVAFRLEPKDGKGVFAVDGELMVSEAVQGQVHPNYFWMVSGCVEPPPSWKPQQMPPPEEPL
active: [6] -0.276
inactive: ibrutinib -0.088 | [1] 0.029 | ralimetinib 0.124 | [2] 0.061 | [3] 0.021 | [4] 0.041 | [5] 0.041 | [7] -0.061 | [8] -0.036

SMARCA4 (UniProt P51532)
inactive: ibrutinib 0.021 | [1] -0.007 | ralimetinib 0.035 | [2] 0.018 | [3] -0.009 | [4] -0.003 | [5] -0.032 | [6] -0.026 | [7] 0.028 | [8] 0.012

SLC20A1 (UniProt Q8WUM9)
inactive: ibrutinib 0.022 | [1] -0.028 | ralimetinib -0.013 | [2] -0.08 | [3] 0.05 | [4] 0.072 | [5] -0.015 | [6] 0.027 | [7] 0.002 | [8] -0.054

STOML2 (UniProt Q9UJZ1)
Sequence of UniProt Q9UJZ1 (Q9UJZ1 whole entry, looked up): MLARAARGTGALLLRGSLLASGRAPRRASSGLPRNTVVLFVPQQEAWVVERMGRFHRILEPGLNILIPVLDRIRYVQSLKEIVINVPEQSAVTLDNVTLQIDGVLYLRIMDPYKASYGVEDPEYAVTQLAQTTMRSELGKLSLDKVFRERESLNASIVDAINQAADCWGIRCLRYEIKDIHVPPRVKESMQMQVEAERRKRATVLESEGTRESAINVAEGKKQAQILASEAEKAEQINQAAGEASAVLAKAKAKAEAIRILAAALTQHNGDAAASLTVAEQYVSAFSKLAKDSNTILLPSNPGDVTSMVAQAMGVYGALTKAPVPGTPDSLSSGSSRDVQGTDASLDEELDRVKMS
inactive: ibrutinib 0.017 | [1] -0.012 | ralimetinib -0.015 | [2] -0.028 | [3] 0.033 | [4] -0.025 | [5] -0.04 | [6] 0 | [7] 0.002 | [8] -0.006

SUZ12 (UniProt Q15022)
inactive: ibrutinib -0.043 | [1] 0.013 | ralimetinib 0.003 | [2] -0.036 | [3] 0.007 | [4] -0.023 | [5] -0.09 | [7] 0.048 | [8] -0.01
active: [6] 0.289

SPC25 (UniProt Q9HBM1)
inactive: ibrutinib 0 | [1] -0.058 | ralimetinib -0.038 | [2] 0.015 | [3] -0.002 | [4] -0.032 | [5] -0.017 | [6] 0.016 | [7] 0.002 | [8] 0.006

SULT1A1 (UniProt P50225)
inactive: ibrutinib 0.02 | [1] -0.027 | ralimetinib 0.028 | [2] -0.03 | [3] 0.03 | [4] -0.009 | [5] -0.06 | [6] 0.022 | [7] 0.047 | [8] 0.006

STK39 (UniProt Q9UEW8)
inactive: ibrutinib -0.114 | [1] 0.011 | ralimetinib 0.012 | [2] -0.041 | [3] -0.015 | [4] 0.007 | [5] -0.045 | [6] -0.02 | [7] 0.037 | [8] -0.019

SNRPD2 (UniProt P62316)
Sequence of UniProt P62316 (P62316 whole entry, looked up): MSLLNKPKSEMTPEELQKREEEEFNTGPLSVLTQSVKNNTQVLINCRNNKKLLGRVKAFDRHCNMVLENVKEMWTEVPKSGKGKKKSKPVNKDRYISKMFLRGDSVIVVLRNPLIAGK
inactive: ibrutinib -0.028 | [1] -0.033 | ralimetinib -0.018 | [2] -0.041 | [3] 0.007 | [4] -0.011 | [5] 0.016 | [6] 0.01 | [7] 0.015 | [8] -0.005

SH3GL3 isoform 3 (UniProt Q99963)
inactive: ibrutinib 0.042 | [1] -0.104 | ralimetinib -0.014 | [2] 0.004 | [3] 0.001 | [4] -0.017 | [5] -0.045 | [6] 0.027 | [7] 0.042 | [8] -0.102

TAPT1 (UniProt Q6NXT6)
Sequence of UniProt Q6NXT6 (Q6NXT6 whole entry, looked up): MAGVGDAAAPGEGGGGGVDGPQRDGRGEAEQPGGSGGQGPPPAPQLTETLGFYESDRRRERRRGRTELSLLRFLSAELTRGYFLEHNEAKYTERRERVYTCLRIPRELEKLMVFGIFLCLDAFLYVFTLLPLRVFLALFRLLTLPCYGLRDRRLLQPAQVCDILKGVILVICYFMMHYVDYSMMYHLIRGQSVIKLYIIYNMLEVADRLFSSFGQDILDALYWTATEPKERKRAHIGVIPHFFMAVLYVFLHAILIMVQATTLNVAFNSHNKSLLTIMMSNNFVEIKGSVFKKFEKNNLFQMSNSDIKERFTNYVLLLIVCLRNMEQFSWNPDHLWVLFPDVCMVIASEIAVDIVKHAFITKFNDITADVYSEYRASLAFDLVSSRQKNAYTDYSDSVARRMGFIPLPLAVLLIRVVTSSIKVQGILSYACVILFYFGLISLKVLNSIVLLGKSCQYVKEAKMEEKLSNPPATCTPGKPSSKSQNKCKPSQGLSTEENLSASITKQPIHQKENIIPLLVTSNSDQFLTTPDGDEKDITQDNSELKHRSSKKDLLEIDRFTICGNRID
inactive: ibrutinib 0.071 | [1] 0.012 | ralimetinib -0.029 | [2] -0.07 | [3] 0.004 | [4] -0.019 | [5] -0.014 | [6] 0.09 | [7] -0.004 | [8] -0.027

SSU72 (UniProt Q9NP77)
inactive: ibrutinib 0.075 | [1] 0.031 | ralimetinib 0.026 | [2] -0.002 | [3] 0.038 | [4] -0.018 | [5] 0.025 | [6] 0.001 | [7] 0.015 | [8] 0.03

SRM (UniProt P19623)
inactive: ibrutinib 0.018 | [1] 0.007 | ralimetinib 0.025 | [2] -0.047 | [3] -0.011 | [4] -0.003 | [5] -0.006 | [6] 0.003 | [7] 0 | [8] -0.011

SMAP2 (UniProt Q8WU79)
Sequence of UniProt Q8WU79 (Q8WU79 whole entry, looked up): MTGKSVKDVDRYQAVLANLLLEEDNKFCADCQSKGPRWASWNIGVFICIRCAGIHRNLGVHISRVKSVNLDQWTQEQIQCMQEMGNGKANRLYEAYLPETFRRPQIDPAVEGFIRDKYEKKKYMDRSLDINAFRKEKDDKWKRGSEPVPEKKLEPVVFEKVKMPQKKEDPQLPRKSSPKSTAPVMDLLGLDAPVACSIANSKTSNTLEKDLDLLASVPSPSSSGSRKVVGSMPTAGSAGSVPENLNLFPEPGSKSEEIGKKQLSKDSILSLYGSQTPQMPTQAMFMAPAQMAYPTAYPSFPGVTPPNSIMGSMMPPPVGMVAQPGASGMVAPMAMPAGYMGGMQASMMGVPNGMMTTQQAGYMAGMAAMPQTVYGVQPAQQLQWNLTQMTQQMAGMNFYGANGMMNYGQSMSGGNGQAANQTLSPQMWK
inactive: ibrutinib -0.008 | [1] -0.008 | ralimetinib -0.015 | [2] -0.01 | [3] 0.024 | [4] 0.034 | [5] 0.019 | [7] -0.015 | [8] 0.002
active: [6] -0.286

SHC1 isoform 6 (UniProt P29353)
inactive: ibrutinib 0.053 | [1] -0.007 | ralimetinib -0.02 | [2] -0.041 | [3] -0.007 | [4] -0.016 | [5] -0.006 | [6] -0.004 | [7] 0.002 | [8] -0.008

SLC12A6 (UniProt Q9UHW9)
inactive: ibrutinib 0.01 | [1] -0.021 | ralimetinib -0.037 | [2] -0.014 | [3] 0.011 | [4] 0.001 | [5] -0.012 | [6] 0.012 | [7] 0.024 | [8] -0.021

SPATA5L1 (UniProt Q9BVQ7)
inactive: ibrutinib -0.007 | [1] 0.02 | ralimetinib 0.037 | [2] -0.054 | [3] 0.018 | [4] -0.004 | [5] -0.052 | [6] -0.007 | [7] 0.026 | [8] -0.008

SRRT (UniProt Q9BXP5)
inactive: ibrutinib 0.013 | [1] 0 | ralimetinib 0.026 | [2] 0.006 | [3] -0.01 | [4] -0.024 | [5] -0.012 | [6] -0.008 | [7] 0.043 | [8] -0.001

SLC25A17 (UniProt O43808)
inactive: ibrutinib -0.007 | [1] -0.043 | ralimetinib 0.047 | [2] -0.019 | [3] 0.037 | [4] 0.001 | [5] 0.029 | [6] 0.03 | [7] -0.01 | [8] 0.044

SLC11A2 isoform 3 (UniProt P49281)
Sequence of UniProt P49281 (P49281 whole entry, looked up): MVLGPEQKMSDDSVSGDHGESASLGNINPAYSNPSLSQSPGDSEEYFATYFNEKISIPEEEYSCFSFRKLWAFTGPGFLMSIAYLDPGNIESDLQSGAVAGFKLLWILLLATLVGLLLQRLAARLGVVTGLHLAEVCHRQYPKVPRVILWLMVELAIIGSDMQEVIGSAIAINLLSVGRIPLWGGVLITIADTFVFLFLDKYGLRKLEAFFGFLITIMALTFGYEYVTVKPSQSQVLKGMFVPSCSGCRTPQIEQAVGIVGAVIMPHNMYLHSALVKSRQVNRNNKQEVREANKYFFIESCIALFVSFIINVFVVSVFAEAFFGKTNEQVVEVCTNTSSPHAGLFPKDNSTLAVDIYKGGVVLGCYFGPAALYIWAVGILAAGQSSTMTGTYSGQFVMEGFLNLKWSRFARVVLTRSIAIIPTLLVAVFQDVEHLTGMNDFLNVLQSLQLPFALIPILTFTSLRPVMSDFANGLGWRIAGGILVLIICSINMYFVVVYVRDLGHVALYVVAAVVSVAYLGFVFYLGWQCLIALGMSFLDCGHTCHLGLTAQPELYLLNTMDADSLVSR
inactive: ibrutinib -0.032 | [1] -0.018 | ralimetinib -0.038 | [2] -0.093 | [3] 0.017 | [4] 0.242 | [5] -0.001 | [6] 0.094 | [7] 0.001 | [8] 0.003

SSBP3 (UniProt Q9BWW4)
inactive: [1] -0.024 | ralimetinib 0 | [2] -0.038 | [3] -0.02 | [4] -0.021 | [5] -0.018 | [6] -0.018 | [7] 0 | [8] 0.054
active: ibrutinib 0.435

SPATS2 (UniProt Q86XZ4)
inactive: ibrutinib -0.06 | [1] -0.069 | ralimetinib -0.018 | [2] 0.03 | [3] 0.111 | [4] 0.077 | [5] -0.061 | [6] -0.007 | [7] -0.046 | [8] -0.001

SMC1B isoform 3 (UniProt Q8NDV3)
Sequence of UniProt Q8NDV3 (Q8NDV3 whole entry, looked up): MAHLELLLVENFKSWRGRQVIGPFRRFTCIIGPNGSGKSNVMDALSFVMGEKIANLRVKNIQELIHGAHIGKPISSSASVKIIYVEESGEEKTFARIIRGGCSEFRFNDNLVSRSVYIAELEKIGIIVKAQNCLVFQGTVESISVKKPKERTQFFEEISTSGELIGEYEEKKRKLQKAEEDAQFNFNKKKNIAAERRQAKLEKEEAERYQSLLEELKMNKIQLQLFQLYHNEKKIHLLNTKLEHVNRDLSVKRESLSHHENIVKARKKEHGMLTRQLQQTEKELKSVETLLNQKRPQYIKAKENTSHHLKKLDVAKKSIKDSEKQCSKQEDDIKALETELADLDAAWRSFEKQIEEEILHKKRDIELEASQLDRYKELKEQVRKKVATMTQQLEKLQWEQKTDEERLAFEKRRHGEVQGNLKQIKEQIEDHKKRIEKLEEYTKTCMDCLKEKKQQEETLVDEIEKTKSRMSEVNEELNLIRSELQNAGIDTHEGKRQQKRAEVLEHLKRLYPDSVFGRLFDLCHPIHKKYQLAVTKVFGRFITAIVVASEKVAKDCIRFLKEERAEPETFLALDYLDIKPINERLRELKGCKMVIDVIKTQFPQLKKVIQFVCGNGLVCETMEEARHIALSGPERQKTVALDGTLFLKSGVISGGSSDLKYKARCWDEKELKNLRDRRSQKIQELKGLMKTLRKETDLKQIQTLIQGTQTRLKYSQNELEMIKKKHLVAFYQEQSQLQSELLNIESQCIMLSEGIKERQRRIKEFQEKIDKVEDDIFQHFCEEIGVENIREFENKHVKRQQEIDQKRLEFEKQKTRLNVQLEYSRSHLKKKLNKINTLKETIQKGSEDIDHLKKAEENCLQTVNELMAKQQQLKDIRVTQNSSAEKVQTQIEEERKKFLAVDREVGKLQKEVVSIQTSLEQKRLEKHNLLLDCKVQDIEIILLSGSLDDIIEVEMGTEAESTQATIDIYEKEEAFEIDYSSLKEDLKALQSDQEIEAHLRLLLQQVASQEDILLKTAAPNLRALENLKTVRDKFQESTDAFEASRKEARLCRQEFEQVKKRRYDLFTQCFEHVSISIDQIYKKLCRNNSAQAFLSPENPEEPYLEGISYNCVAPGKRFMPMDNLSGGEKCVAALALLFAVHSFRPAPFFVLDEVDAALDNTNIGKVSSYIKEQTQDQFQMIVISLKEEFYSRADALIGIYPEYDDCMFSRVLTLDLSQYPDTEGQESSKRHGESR
inactive: ibrutinib 0.013 | [1] 0.017 | ralimetinib 0.07 | [2] -0.029 | [3] 0.001 | [4] -0.012 | [5] -0.001 | [6] 0.021 | [7] 0.026 | [8] -0.005

SNX6, A0A0A0MRI2
inactive: ibrutinib -0.034 | [1] 0 | ralimetinib -0.005 | [2] -0.03 | [3] -0.011 | [4] -0.032 | [5] -0.001 | [6] 0.018 | [7] 0.039 | [8] -0.004
